TMEM16A act: mouse TMEM16A channel activation, primary screen; 340,000 compounds, 0.3% hits; HEK293 TMEM16A/YFP-H148Q/I152L, iodide quench fluorescence; stronger effect = lower value; B-score at 10 µM; Q8BHY3; AID 623877;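 active means fluorescence-ratio B-score plate-corrected deviation score at least 3 library SD below zero, with starting fluorescence score within 5 deviations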;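 further: channel opened by trigger with iodide after compound preincubation; score built on the fluorescence ratio of max minus min over baseline; more negative score means more quench and so TMEM16A activation or potentiation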
ANO1 block: mouse TMEM16A channel inhibition, primary screen. Q8BHY3. HEK293 TMEM16A/YFP iodide influx fluorescence, ionomycin. normalized B-score (activity score, 25-100; higher = stronger inhibition) at 10 µM. 310,000 compounds, 1.2% hits;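 active means ratio plate-corrected score three or more library SD toward inhibition, starting fluorescence score within five deviations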;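 further: score derived from kinetic fluorescence span divided by baseline fluorescence per well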
Kir21 block: inhibitors of mouse Kir2.1 inward-rectifier potassium channel. P35561. HEK293-Kir2.1, FluxOR thallium flux fluorescence; stronger effect = lower value. B-score at 10 µM. 310,000 compounds, 0.85% hits. AID 1672;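 active means fluorescence ratio B-score at or below minus 3 SD of library scores, with starting-brightness B-score within 2 SD, cut at about -4.2 in these data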;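 further: channel flux triggered by added potassium and thallium sulfate stimulus; B-score of peak minus minimum fluorescence over baseline after thallium stimulus; more negative B-score means stronger Kir2.1 block with less thallium influx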
CHT inh: inhibitors of human choline transporter CHT. Q9GZV3. CHT-expressing cells, membrane potential dye, choline response; stronger effect = lower value. B-score at 10 µM. 310,000 compounds, 0.86% hits;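 active means B-score over 3 SD under the library average, and starting fluorescence ratio not unusually high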;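 further: choline stimulus applied at its EC90 after an EC20 pre-addition; B-score computed on integrated fluorescence ratio after choline addition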
CHT allo act: allosteric activators of human choline transporter CHT; 310,000 compounds, 0.49% hits; CHT-expressing cells, membrane potential dye, choline EC20; stronger effect = higher value; LV-AA mutant CHT in HEK293 cells; B-score at 10 µM; Q9GZV3;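 active means initial fluorescence not abnormally high and integrated response B-score, plate-corrected, over 3 SD above library mean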
GPR7 antag: human neuropeptides B/W receptor 1 antagonism; P48145; GPR7-expressing cells, fluorescence antagonist assay; inhibition, % at 4.4 µM; 290,000 compounds, 1.1% hits; AID 1861; in the data active means inhibition above about 16%, passing the limit was not always enough;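 further: cells stimulated with the agonist NPW; 0% = agonist with vehicle and 100% = vehicle without agonist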
Target sequence (P48145 whole entry, looked up): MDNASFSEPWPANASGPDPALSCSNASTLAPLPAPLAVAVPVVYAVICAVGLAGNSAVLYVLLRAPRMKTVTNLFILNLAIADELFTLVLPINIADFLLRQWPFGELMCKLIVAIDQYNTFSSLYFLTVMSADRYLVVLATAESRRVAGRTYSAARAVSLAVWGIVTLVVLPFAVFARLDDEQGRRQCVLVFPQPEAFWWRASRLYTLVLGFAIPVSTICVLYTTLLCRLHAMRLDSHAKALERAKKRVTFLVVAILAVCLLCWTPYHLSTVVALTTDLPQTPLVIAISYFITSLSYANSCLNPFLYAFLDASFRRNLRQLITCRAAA
TMEM16A reconf: re-confirmation of mouse TMEM16A chloride channel inhibitors. shares compounds with ANO1 block. HEK293 TMEM16A/YFP-H148Q, iodide quench fluorescence; ionomycin added to raise cell calcium. inhibition, % at 10 µM. 2,300 compounds, 39% hits. AID 652189;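 active means mean duplicate percent inhibition, scaled so buffer wells are 0 and the reference blocker 100, over three buffer SD above buffer mean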
HEK293 Ca mobil: calcium mobilization counter-screen hit for TMEM16A inhibitor series | shares compounds with ANO1 block | TMEM16A/YFP HEK293, Fluo4 calcium mobilization | calcium response (% of ionomycin), % at 10 µM | 2,300 compounds, 2% hits | AID 652231;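 active means duplicate-averaged calcium signal over 20% of the ionomycin maximum, relative to buffer baseline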;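 further: each well's signal is peak minus trough fluorescence divided by its pre-addition baseline; 0% = buffer wells and 100% = ionomycin wells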
Parental YFP cnt: acts in parental YFP-HEK293 cells lacking TMEM16A, counter-screen. shares compounds with ANO1 block. iodide YFP quench, ionomycin. YFP ratio F(max-min)/F0 at 10 µM. 2,300 tested, under 10 active;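 active means yellow fluorescent protein signal ratio exceeding the buffer control mean by over 5 SD of those controls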;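 further: ratio is mean of duplicate wells from kinetic YFP trace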
ClC-1 rat inh: blocks the rat ClC-1 voltage-dependent chloride channel. shares compounds with ANO1 block. CHO ClC-1-YFP, iodide influx fluorescence quench; iodide control reads 0, buffer control 100. ratio percent, % at 10 µM. 2,300 tested, under 10 active. AID 652236;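 active means duplicate-mean ratio percent above the mean of iodide-only control wells, which defines zero, plus 5 of their SD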;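 further: higher percent means stronger block of ClC-1 iodide influx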
* hit, by the source's call; i = inactive; · = no result given. Shown are actives, neighbours in structure and some others; about 3.7% of the full set was active somewhere.

SMILES	TMEM16A act	ANO1 block	Kir21 block	CHT inh	CHT allo act	GPR7 antag	TMEM16A reconf	HEK293 Ca mobil	Parental YFP cnt	ClC-1 rat inh
CCN(Cc1cccc(OC)c1)CC1CCCN(CCc2cccc(OC)c2)C1 (stereo unspecified)	i	i	-3	i	i	2	·	·	·	·
Nc1nc(Cl)cc(N2CCC(c3cc(-c4ccc(Cl)cc4Cl)n[nH]3)CC2)n1	i	100*	-0.45	i	i	-3	i	i	-1	-6
CCn1c(CNc2ccc(Cl)cc2)nnc1SCC(=O)OC1CCCCC1	i	100*	-6.6*	i	i	12	18%*	i	-1.2	-8
CC(Sc1ncn[nH]1)C(=O)Nc1ccc(Cl)cn1 (stereo unspecified)	i	i	0.2	i	i	·	·	·	·	·
CN1/C(=C\C(=O)c2cncc(Br)c2)C(C)(C)c2ccccc21	i	i	1	i	i	8	22%*	i	-0.72	-8
FC(F)(F)c1nc(N2CCCC2)ncc1-c1nnnn1-c1ccc(Cl)cc1	i	25*	-1	i	i	-6	i	i	-1.1	-20
Cc1ccc2c(c1)[nH]c1c(N3CCN(Cc4ccccc4)CC3)ncnc12	i	25*	-0.07	i	i	-15	25%*	i	-1	-24
COc1ccc(N2CCN(c3nc(Cl)nc(N4CCOCC4)n3)CC2)cc1	i	i	1	i	i	-9	·	·	·	·
Cc1ccc(S(=O)(=O)Nc2ccc3nc(C)sc3c2)cc1	i	25*	0.34	i	i	-3	i	i	-1.2	-8
CC(=O)c1ccc(OCCCC(=O)N2CCN(S(=O)(=O)c3ccc(C(C)C)cc3)CC2)cc1	i	25*	1.2	i	i	·	i	i	-1	-12
Cc1ccc(-n2ncc(C(=O)Nc3cc(Cl)ccc3Cl)c2C2CCNCC2)cc1	i	i	0.92	i	i	-9	·	·	·	·
CC(C)c1nc2cc(C(=O)N3CCN(c4cnccn4)CC3)ccc2o1	i	i	-1	i	i	-4	·	·	·	·
O=C(NNC1=C(C(=O)C(F)(F)F)CCC1)c1cccnc1	i	i	-2.2	i	i	-10	·	·	·	·
Cc1ccccc1CN1CCN(c2ccc(S(=O)(=O)N3CCCC3)cn2)CC1	i	·	·	·	·	·	·	·	·	·
O=C(NCCCc1ccccc1)C(=O)NCC1OCCN1S(=O)(=O)c1ccc(F)cc1 (stereo unspecified)	i	25*	-0.21	i	i	-10	i	i	-1	-8
COCCn1c(C)cc(C(=O)CSc2ncn[nH]2)c1C	i	100*	0.12	i	i	-11	i	i	-1.1	-7
CC(/C=C1\SC(=S)N(NS(=O)(=O)c2ccc(C)cc2)C1=O)=C\c1ccccc1	i	i	1.5	i	i	-11	·	·	·	·
COc1ccc(C(=O)N/C(=C\c2cn(S(=O)(=O)N(C)C)c3ccccc23)C(=O)N2CCOCC2)cc1	i	i	0.55	i	i	-8	·	·	·	·
COC(=O)c1ccc(-c2cc3onc(-c4ccccc4)c3c(=O)n2C)cc1	i	25*	·	i	i	·	i	i	-1	-4
COc1ccc(CN(C)C(=O)c2cccc(Oc3ccccc3)c2)c(OC)c1OC	i	25*	-4.9*	i	i	2	32%*	i	-1.2	-13
Fc1ccc(CSc2nc3ccccc3[nH]2)c2ccccc12	i	100*	-0.04	i	i	1	32%*	i	-0.85	-5
Cc1ccc(N(C)S(=O)(=O)c2ccc(-c3cc(C)no3)s2)cc1	i	25*	-1.1	i	i	21	33%*	i	-0.98	-12
CCOC(=O)c1ccccc1NC1c2ccccc2C(=O)N1c1cc(C)ccn1 (stereo unspecified)	i	100*	0.92	i	i	-14	i	i	-0.98	0
CCCCn1c(N)c(N(CCOC)C(=O)CSc2nnc(-c3ccncc3)n2CCC)c(=O)[nH]c1=O	i	i	1.1	i	i	·	·	·	·	·
N#Cc1c(NCc2ccccc2)ccnc1NCc1cccnc1	i	100*	0.1	i	i	6	18%*	i	-0.8	-10
SMILES	TMEM16A act	ANO1 block	Kir21 block	CHT inh	CHT allo act	GPR7 antag	TMEM16A reconf	HEK293 Ca mobil	Parental YFP cnt	ClC-1 rat inh
N#Cc1c(N2C(=O)C3C4C=CC(C4)C3C2=O)sc2c1CCC2 (stereo unspecified)	·	i	-0.66	i	i	-4	·	·	·	·
COC(=O)c1ccc(NC(C)C(=O)OC)c([N+](=O)[O-])c1 (stereo unspecified)	i	i	1.1	i	i	5	·	·	·	·
O=C(C[C@H]1C/C=C\CCCCC(=O)OC[C@H]2CCCN2C1=O)N[C@H](CO)Cc1ccccc1	i	·	·	·	·	·	·	·	·	·
Clc1ccc(Cc2ccc(SCc3ccccc3)nn2)c(Cl)c1	i	25*	-1.2	i	i	-2	i	i	-1.3	-13
CSc1ccccc1-c1nnc(-c2ccc(C)cc2)o1	i	25*	-0.58	i	i	0	i	i	-1.2	3
C/C(N)=C(/C#N)C(=O)CSc1nnnn1-c1ccccc1	i	i	·	i	i	-10	·	·	·	·
CC(=O)Oc1cccc(Nc2ncnc3ccccc23)c1	i	i	-0.89	i	i	22	·	·	·	·
CCOC(=O)CNC(=O)CSc1nc2sc(C)c(C)c2c(=O)n1C	i	i	0.66	i	i	-16	i	i	-1	-3
COc1ccc(OC)c(NC(=O)CSc2ccc3ccccc3c2)c1	i	100*	-1.2	i	i	17	i	i	-1.1	-13
CCN1CCN(C(=O)CSCc2nc(-c3ccc(OC)c(OC)c3)oc2C)CC1	i	i	-0.21	i	i	5	·	·	·	·

Compound activity: PubChem BioAssay, several laboratories
